Data from PubChem BioAssay (NCI).
About 83,000 compounds went through this panel and 20% of them were active in at least one assay; those are over-represented in the sample as a whole.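 Cell lines were cultured in 96-well plates, exposed to a single compound concentration, and assessed for percent growth 48 hours later.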 Calls of active or inactive are those of the source. How the source made its calls: active means growth percent below 10; inactive means the rest.

Tests used:
Assay in all cases: NCI-60 one-dose screen, 48 h (100 = growth as untreated, 0 = no growth, -100 = all killed)
Details in all cases: 10 µM unless noted
[1] = test system: HCT-15 colon
[2] = test system: HT29 colon
[3] = test system: SNB-75 CNS
[4] = test system: SNB-19 CNS
[5] = test system: U251 CNS
[6] = test system: PC-3 prostate
[7] = test system: SK-MEL-5 melanoma
[8] = test system: LOX IMVI melanoma
[9] = test system: SK-MEL-28 melanoma
[10] = test system: UACC-62 melanoma

Measured: growth

O=S(=O)(NCCCNc1cc(-c2cn(-c3ccccc3)nc2-c2cccc(O)c2)ccn1)c1cccc(F)c1
active: [1] 9.95% | [2] 8.11%
inactive: [3] 49.5% | [4] 81.6% | [5] 40.1% | [6] 15.5% | [7] 20% | [8] 13.7% | [9] 44.3%

CC(=O)/C=C/c1cc2cc(Cl)ccc2[nH]c1=O
inactive: [1] 76% | [2] 76.8% | [3] 102% | [4] 68.8% | [6] 77.5% | [7] 96.5% | [10] 80.8% | [8] 69.1% | [9] 99.9%

CCN(C(=O)c1cc2ccccc2[nH]1)[C@H]1CCC[C@@H](NCc2ccc(OC)cc2)C1
inactive: [1] 81% | [2] 76.2% | [3] 80.6% | [4] 91.3% | [6] 88.5% | [7] 91.2% | [10] 95.6% | [8] 89% | [9] 98.3%

O=c1oc2cc(OS(=O)(=O)c3ccc(F)cc3)ccc2c2c1CCCCC2
inactive: [1] 26.8% | [2] 27.5% | [3] 80.9% | [4] 78.1% | [6] 44.6% | [7] 32.8% | [10] 65.3% | [8] 88.1% | [9] 86.1%

COC(=O)c1ccc2nc(-c3cc4ccccc4n3C)n(CCCCOc3cc4c(cc3OC)C(=O)N3CCC[C@H]3C=N4)c2c1
inactive: [4] 11.3%
active: [1] -19% | [2] -53.7% | [3] -79.5% | [6] -6.81% | [7] -75.6% | [10] -95.9% | [8] -54.7% | [9] -57.1%

NC(=O)c1c(NC(=O)c2ccc3c(c2)OCO3)sc2c1CCC(=O)C2
active: [1] -40.5% | [2] -45.5% | [3] -12.6% | [6] 3.13% | [7] -94.2% | [10] -37.8% | [9] -38.7%
inactive: [4] 14.3% | [8] 15%

COc1ccc(NC(=S)/N=c2\oc3c(OC)cccc3cc2-c2cc3ccccc3[nH]2)cc1
active: [3] -12.2%
inactive: [1] 84.1% | [2] 82.8% | [4] 57.8% | [5] 75.7% | [6] 58.4% | [7] 72.1% | [8] 76.8% | [9] 69.9%

CCNC(=O)CCCCC(=O)c1c(C)[nH]c(/C=C2\N=C(c3ccc[nH]3)C=C2OC)c1C
active: [1] -39.8% | [2] -100% | [3] -12.6% | [5] 1.75% | [6] -42.2% | [8] -56.9%
inactive: [4] 54.5% | [7] 48% | [9] 51.9%

CCn1cc(C2NC(=O)c3cc(F)ccc3N2)c2cccc(Cl)c21 (stereo not drawn)
inactive: [4] 34.3% | [6] 22.3% | [7] 19.3% | [10] 28.2% | [8] 16.5% | [9] 58.2%
active: [1] 9.89% | [2] 3.35% | [3] -24.9%

CCC1CCc2nc3sc(C(=O)Nc4ccccc4C)c(N)c3cc2C1 (stereo not drawn)
inactive: [1] 26.3% | [3] 25.9% | [4] 54.1% | [6] 26.8% | [7] 26.6% | [10] 33.2% | [8] 35% | [9] 49.5%
active: [2] 7.01%

COc1ccc(NC(=O)CSc2nc3ccccc3c(=O)n2-c2ccccc2C(F)(F)F)c(OC)c1OC
inactive: [1] 105% | [2] 104% | [3] 83.9% | [4] 88.8% | [5] 95.7% | [6] 100% | [7] 98.2% | [8] 98.9% | [9] 106%

COc1ccc(Cl)cc1NC(N)=S
inactive: [1] 103% | [2] 98.7% | [3] 86.6% | [4] 111% | [5] 97.7% | [6] 93% | [7] 104% | [8] 96.7% | [9] 108%
